About 83,000 compounds went through this panel and 20% of them were active in at least one assay; those are over-represented in the sample as a whole.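 Single-dose data. Exposure time 48 hours. Values below 10 considered active.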 Unmarked numbers belong to inactive results. Activity calls are given as the source filed them.
What follows are compounds tested on MDA-MB-468 breast (assay: NCI-60 one-dose screen, 48 h (100 = growth as untreated, 0 = no growth, -100 = all killed)). Settings: 10 µM unless noted.

Compound | growth
CCCC1CCC(=C2C(=O)CCC2=O)O1 (stereo not given) | 88.7%
CC1CCCN(CCCCCOc2ccc3oc4ccc(Cl)cc4c(=O)c3c2)C1 (stereo not given) | 68.7%
COc1cc(-c2nn(C(C)(C)C)cc2-c2ccnc(NCCCNS(=O)(=O)c3ccc(F)cc3)n2)ccc1Cl | 72.9%
COc1ccc(-c2c(-c3ccc(OC)c(O)c3)cnc3ncnn23)cc1 | 109%
C#C[C@]1(O)CC[C@H]2[C@@H]3CC=C4c5sc(-c6cccc(F)c6)nc5CC[C@]4(C)[C@H]3CC[C@@]21C | 71.1%
Cc1ccc(Sc2sc(-c3ccccc3)nc2[P+](c2ccccc2)(c2ccccc2)c2ccccc2)cc1 | -61.8% (active)
Cc1ccc2c(c1)ncn2-c1ncnc2c1CC(C)c1ccccc1N2C (stereo not given) | 38%
CCOc1ccc(-c2nc3ccc(-c4nc5ccc(N6CCN(C)CC6)cc5[nH]4)cc3[nH]2)cc1 | -85.2% (active)
CCCC(C)c1ccc(OCCCCCCN2CCNCC2)cc1 (stereo not given) | -58.5% (active)
Cc1ccc(C2CC(c3cccc(Nc4ccncc4)c3)=NN2c2ccc(Cl)cc2)cc1 (stereo not given) | -71% (active)
COC(=O)c1c2c(c(C)[n+]([O-])c1C)C(=O)C(NCc1ccc(O)cc1)=CC2=O | -44.2% (active)
COCCn1cc(-c2csc(-c3c[nH]c4ccc(F)cc34)n2)c2cccnc21 | -6.83% (active)
O=C(NCCNCCO)c1cc([N+](=O)[O-])cc([N+](=O)[O-])c1O | 103%
Cc1ccc(NC(=O)Nc2ccc(Nc3ncnc4sc5c(c34)CCOC5)cc2)cc1Cl | 102%
CC(/C=N/N1C(=O)c2ccccc2C1=O)c1ccccc1 (stereo not given) | 95.9%
O=C1c2cccnc2C(=O)c2c1c(C(=O)NCCn1ccnc1)c1ccccn21 | -6.68% (active)
COc1cc(C(=O)n2nc(N)c3c(C)cc(C)nc32)cc(OC)c1OC | 20.3%
CCOC(=O)C(C#N)C1CCCCC1 (stereo not given) | 124%
CN1CCN(Cc2ccc(NC(=O)c3cncc(C#Cc4cnc(N)c5ncccc45)c3)cc2Cl)CC1 | 85.4%
O=[N+]([O-])c1ccc(N/N=C\c2ccc(O)cc2O)nc1 | 56%

Compound | growth
Brc1ccc(-c2nn(-c3ccccc3)cc2-c2nn[nH]n2)s1 | 98.8%
O=C(NC1CCN(Cc2ccccc2)CC1)c1cc(-c2cccnc2)nc2ccc(Cl)cc12 | 54.7%
Brc1cccc(-c2cc(-c3ccc4c(c3)OCCCO4)[nH]n2)c1 | 50.6% [25 µM]
Fc1ccc(CNc2c3ccccc3nc3ccccc23)cc1F | -10.7% (active)
CCn1c(=O)c2c(=O)c3c4c(oc3oc2c2ccccc21)C(=O)c1ccccc1C4=O | -29.6% (active)
Nn1c(=O)n(-c2cccc(C(F)(F)F)c2)c(=O)c2cc(-c3ccc(F)cc3F)ccc21 | -5.36% (active)
Cc1ccc(C2SCC(=O)N2NC(=O)c2[nH]c3ccc(F)cc3c2-c2ccccc2)cc1 (stereo not given) | 96%
Cn1cc(-c2csc(-c3c[nH]c4ccccc34)n2)c2cccnc21 | -22% (active)
Brc1ccc(-c2cnc3nonc3n2)cc1 | 50.1%
O=C(NCc1ncc[nH]1)c1ccc(-c2nc3ccc4[nH]ncc4c3c3c2CCCC3)cc1 | -47.1% (active)
C=CCNC(=S)N/C=C(/C(=O)c1ccccc1)c1ccccc1 | 102%
Cc1c(F)cc(C(N)=O)cc1NCC(=O)Nc1ccc([N+](=O)[O-])cc1 | 92.4%
COc1ccccc1Cn1cc2c(c1-c1ccccc1)CCc1cnoc1-2 | 10.9%
Cc1ccc(Cl)cc1N1CCN(C(=O)[C@@H]2C[C@@H]2c2ccc(F)cc2)CC1 | 75.3%
Cc1nc2cc(-c3nn(C(C)C)c4ncnc(N)c34)ccc2o1 | -37.7% (active)
Cc1nn(-c2ccc(Cl)cc2)c2ncnc(N/N=C/c3cccc([N+](=O)[O-])c3)c12 | 117%
O=C(Nc1cnn2ccc(N3CCC[C@@H]3c3cc(F)ccc3F)nc12)N1CC[C@H](O)C1 | 88.7%
COc1ccc2[nH]cc(-c3csc4nc(-c5ccccc5)cn34)c2c1 | 21.2%
Cc1cc2nc(-c3ccccc3)c(-c3ccccc3)nc2cc1C | 106%
COC(=O)[C@]1(C)CCC[C@]2(C)[C@H]3C[C@H]4C(C(C)C)=C[C@]3(CC[C@H]21)[C@@H]1C(=O)CC[C@H](OCCC#N)[C@@H]14 | 70.5%

Source: PubChem BioAssay (NCI)
